What all share (design): scale not given: direction of the effect not stated beside the values
Test [1] deals with Protein translocase subunit SecA (Escherichia coli (strain K12)) (UniProt P10408). The test can be described thus: Assay to Identify E. coli SecA ATPase Inhibitors. The note with it: 30 µM. The class given is functional.
Test [2] addresses T1, Ubiquitin-activating enzyme e1, putative (Leishmania donovani (strain BPK282A1)) (UniProt E9BSI1).
T1 sequence (whole entry): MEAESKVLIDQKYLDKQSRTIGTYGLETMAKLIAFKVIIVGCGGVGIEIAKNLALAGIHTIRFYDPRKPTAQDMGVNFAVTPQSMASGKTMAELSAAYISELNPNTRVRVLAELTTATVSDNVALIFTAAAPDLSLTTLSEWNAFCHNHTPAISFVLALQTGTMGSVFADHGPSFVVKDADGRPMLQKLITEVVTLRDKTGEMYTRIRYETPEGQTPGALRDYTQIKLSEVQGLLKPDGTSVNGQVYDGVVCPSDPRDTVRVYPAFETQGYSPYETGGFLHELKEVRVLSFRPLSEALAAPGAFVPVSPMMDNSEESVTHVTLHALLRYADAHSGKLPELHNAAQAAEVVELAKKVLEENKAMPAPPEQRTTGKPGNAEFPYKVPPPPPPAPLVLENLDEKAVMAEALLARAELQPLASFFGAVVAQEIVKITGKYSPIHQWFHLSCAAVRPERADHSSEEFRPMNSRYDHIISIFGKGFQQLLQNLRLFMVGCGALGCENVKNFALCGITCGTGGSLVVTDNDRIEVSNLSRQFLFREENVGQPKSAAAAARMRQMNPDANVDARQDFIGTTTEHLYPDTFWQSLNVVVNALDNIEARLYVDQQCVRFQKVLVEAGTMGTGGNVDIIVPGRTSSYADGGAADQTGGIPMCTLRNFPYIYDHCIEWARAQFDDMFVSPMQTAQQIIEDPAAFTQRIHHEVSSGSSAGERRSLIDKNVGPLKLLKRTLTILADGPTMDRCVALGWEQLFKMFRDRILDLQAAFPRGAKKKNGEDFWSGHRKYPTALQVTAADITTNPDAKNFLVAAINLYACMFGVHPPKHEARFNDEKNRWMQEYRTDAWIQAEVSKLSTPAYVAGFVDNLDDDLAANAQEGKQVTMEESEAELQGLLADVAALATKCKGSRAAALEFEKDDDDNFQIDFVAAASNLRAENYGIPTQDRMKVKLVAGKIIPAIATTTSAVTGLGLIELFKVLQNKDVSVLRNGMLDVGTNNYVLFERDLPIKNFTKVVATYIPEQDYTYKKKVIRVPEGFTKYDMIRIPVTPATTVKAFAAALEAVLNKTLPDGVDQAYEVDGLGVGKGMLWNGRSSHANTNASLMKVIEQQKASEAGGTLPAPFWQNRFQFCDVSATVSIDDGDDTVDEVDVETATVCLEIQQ
The test can be described thus: Leishmania donovani Ubiquitin Activating Enzyme (LdE1). It is filed as functional. To be noted: 30 µM.

Test [3] deals with AMP-activated protein kinase, AMPK (Homo sapiens) (UniProt P54646+O43741+P54619+Q9UGJ0+Q9Y478+Q13131+Q9UGI9). The test can be described thus: AMP-dependent Kinase enzyme assay. An in vitro enzyme assay that detects ADP turnover that is directly proportional to AMPK activity. This uses naive AMPK that is activated during the assay with MK-8722. It is filed as functional. The note with it: 30 µM.

In test [4] the target is Sialic acid-binding Ig-like lectin 9 (Homo sapiens) (UniProt Q9Y336). The test can be described thus: Hs-Siglec9 ALPHAscreen SOP 20170721. To be noted: 10 µM. A general note: Bead proximity is the source of the signal in Alpha formats.
Sialic acid-binding Ig-like lectin 9 (Homo sapiens), sequence (Q9Y336 whole entry): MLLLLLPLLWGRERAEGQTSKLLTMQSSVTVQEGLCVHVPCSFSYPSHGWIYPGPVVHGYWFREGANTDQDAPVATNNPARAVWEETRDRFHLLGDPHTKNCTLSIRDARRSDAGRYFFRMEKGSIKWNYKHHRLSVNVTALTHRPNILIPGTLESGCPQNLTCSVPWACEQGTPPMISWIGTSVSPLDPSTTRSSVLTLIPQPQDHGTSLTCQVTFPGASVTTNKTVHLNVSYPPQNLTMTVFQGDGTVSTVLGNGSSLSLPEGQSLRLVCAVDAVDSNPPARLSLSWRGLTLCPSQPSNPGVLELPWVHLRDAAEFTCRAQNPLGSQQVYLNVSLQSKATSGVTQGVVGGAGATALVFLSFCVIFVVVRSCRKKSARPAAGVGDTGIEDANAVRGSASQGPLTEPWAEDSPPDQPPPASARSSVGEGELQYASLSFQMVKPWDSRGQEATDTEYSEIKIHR
Another test concerns Trypanosoma cruzi. The test can be described thus: Trypanosoma cruzi phosphomannomutase and mannose-1-phosphate guanylyltransferase assay. To be noted: 10 µM. The class given is functional.
In test [5] the target is T2, Arginase-2, mitochondrial (Homo sapiens) (UniProt P78540).
T2 sequence (whole entry): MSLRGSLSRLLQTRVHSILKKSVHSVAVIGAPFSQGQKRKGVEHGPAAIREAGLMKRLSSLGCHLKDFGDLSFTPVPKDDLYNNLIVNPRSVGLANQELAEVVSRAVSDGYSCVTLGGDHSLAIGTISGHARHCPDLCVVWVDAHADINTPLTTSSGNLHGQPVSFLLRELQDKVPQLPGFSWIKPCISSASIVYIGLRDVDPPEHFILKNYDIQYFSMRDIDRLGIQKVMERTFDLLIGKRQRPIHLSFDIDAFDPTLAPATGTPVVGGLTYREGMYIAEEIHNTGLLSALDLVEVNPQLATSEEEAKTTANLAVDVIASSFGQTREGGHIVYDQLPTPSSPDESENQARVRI
The test can be described thus: in vitro enzyme assay to detect the production of urea directly proportional to the activity of Arginase II. Also: in the data most compounds retested in dose-response had high values. The class given is functional. The note with it: 33.3 µM.

Test [6] concerns the target T3, Proteasome subunit beta (Trypanosoma cruzi) (UniProt O96673).
T3 sequence (whole entry): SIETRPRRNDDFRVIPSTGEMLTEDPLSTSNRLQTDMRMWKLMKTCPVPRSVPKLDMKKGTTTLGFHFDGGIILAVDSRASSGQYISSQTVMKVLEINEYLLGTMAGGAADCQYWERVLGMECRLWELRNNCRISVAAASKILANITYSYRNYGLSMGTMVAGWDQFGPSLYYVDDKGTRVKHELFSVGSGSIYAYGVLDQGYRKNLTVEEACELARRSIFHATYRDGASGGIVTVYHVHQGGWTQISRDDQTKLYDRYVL
The test can be described thus: Trypanosoma cruzi proteasome chymotrypsin-like activity (TcProtChymo) assay. Also: in the data most compounds retested in dose-response had high values. The note with it: 9.37 µM. It is filed as functional.

The species named for the next test is Homo sapiens. The test can be described thus: To identify inhibition of the IFN signalling (Jak-Stat) pathway via expression of an eGFP reporter gene under the control of an IFN-stimulated response element (ISRE) containing MxA promoter. It is filed as functional. To be noted: 30 µM.
Test [7] concerns the target T4, Tyrosyl-tRNA synthetase, putative (Trypanosoma cruzi (strain CL Brener)) (UniProt Q4DSP6).
T4 sequence (whole entry): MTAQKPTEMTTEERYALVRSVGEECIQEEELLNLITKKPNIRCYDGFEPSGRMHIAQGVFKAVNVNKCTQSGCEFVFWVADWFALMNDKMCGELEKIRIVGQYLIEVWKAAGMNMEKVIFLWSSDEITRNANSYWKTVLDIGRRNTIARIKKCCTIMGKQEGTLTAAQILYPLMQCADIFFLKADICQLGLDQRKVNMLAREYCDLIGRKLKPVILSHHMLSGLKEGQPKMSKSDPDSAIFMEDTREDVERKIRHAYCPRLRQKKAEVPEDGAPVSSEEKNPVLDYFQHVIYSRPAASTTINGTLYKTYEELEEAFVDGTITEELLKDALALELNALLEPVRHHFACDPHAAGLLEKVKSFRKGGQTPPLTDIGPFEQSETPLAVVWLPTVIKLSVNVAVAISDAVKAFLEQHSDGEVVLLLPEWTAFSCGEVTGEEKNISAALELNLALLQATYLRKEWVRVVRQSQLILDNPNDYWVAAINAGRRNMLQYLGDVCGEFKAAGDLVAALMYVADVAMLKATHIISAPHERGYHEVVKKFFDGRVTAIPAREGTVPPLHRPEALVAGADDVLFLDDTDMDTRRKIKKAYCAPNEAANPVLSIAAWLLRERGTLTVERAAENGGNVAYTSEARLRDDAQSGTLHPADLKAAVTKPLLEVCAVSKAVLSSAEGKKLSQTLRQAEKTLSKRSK
The test can be described thus: Trypanosoma cruzi tyrosyl tRNA synthetase (TcYRS) _High Tyrosine SOP. Also: in the data most compounds retested in dose-response had high values. The class given is functional. To be noted: 30 µM.

Test [8] concerns the target T4, Tyrosyl-tRNA synthetase, putative (Trypanosoma cruzi (strain CL Brener)). The test can be described thus: Trypanosoma cruzi tyrosyl tRNA synthetase (TcYRS) SOP. The class given is functional. To be noted: 30 µM.
Test [9] deals with Chromo domain-containing protein 1 (Saccharomyces cerevisiae (strain ATCC 204508 / S288c) (Baker's yeast)) (UniProt P32657). The test can be described thus: ScCHD-1 Enzyme Inhibition Assay. Also: in the data most compounds retested in dose-response had high values. The class given is functional. The note with it: 30 µM.
Chromo domain-containing protein 1 (Saccharomyces cerevisiae (strain ATCC 204508 / S288c) (Baker's yeast)), sequence (P32657 whole entry, the tested form may be a part): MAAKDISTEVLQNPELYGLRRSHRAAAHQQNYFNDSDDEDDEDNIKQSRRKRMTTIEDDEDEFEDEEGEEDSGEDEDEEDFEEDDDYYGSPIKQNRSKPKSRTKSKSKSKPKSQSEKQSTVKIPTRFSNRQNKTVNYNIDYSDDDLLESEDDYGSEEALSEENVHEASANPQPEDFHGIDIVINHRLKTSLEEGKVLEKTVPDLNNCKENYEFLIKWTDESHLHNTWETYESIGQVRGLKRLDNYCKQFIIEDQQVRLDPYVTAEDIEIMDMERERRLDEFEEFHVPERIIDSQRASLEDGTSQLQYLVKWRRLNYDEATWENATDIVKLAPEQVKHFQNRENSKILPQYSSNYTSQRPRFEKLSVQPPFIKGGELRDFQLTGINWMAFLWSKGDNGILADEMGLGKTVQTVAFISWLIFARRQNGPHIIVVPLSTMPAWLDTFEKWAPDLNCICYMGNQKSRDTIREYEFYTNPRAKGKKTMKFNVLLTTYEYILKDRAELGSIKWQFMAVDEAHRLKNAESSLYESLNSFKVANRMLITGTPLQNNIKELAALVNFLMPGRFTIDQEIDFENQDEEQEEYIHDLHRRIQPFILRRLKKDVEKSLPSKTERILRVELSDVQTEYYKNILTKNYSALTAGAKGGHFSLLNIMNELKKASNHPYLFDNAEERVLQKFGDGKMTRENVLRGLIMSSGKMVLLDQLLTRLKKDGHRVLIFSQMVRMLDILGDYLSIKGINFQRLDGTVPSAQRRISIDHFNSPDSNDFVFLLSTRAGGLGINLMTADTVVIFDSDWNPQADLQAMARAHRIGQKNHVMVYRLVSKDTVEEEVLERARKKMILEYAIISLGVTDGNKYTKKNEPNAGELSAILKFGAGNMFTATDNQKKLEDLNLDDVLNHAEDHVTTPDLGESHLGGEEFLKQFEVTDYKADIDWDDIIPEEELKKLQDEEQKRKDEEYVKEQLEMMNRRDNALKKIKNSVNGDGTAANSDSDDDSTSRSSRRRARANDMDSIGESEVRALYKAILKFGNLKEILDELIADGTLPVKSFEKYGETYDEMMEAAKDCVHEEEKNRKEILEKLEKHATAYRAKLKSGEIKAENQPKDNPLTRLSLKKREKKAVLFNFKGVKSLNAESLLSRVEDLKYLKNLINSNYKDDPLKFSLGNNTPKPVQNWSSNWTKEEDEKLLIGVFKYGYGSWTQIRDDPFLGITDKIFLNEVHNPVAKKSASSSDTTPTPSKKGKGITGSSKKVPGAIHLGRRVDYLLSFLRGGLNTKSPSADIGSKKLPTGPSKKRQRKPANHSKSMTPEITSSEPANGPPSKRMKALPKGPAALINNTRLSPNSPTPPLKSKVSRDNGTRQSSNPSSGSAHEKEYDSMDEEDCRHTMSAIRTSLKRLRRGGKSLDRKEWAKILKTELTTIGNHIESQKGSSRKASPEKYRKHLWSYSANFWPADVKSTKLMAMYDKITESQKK

For some of these results: Potency and affinity values are given separately.

Protein translocase subunit SecA (Escherichia coli (strain K12)), sequence (P10408 whole entry): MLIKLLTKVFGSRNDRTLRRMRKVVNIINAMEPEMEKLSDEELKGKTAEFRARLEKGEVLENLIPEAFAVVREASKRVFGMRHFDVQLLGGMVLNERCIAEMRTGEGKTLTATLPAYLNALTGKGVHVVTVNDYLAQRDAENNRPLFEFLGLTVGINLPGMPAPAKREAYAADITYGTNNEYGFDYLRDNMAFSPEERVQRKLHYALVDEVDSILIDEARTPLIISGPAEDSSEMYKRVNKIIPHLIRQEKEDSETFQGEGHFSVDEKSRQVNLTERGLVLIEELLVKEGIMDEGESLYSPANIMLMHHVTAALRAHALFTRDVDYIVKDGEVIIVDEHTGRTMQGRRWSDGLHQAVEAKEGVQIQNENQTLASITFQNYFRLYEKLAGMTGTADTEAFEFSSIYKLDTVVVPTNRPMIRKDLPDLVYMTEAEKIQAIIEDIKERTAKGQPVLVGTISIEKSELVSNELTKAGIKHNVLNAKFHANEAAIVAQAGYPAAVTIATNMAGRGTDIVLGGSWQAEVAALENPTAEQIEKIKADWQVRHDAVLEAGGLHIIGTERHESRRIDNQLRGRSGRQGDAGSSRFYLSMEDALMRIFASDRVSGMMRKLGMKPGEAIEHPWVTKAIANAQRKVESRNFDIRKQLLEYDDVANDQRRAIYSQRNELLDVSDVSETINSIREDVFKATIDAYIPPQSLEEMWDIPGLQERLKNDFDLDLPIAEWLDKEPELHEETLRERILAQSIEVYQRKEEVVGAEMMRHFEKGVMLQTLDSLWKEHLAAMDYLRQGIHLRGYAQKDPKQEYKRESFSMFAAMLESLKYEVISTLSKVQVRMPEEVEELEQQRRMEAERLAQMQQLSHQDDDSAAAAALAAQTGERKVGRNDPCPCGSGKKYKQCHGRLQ

With `Cc1cn2c(n1)CCC(NC(=O)CCn1cncn1)C2` (stereo unspecified), the Percent Effect in [1] is -8.14%; in test [2], 5.26%; in test [3], -6.54%; in test [4], -5.36%; with Trypanosoma cruzi, -3.64%; in test [5], -2.88%. The Percent Effect in [6] is 10.4%; in the test listed under Homo sapiens, -0.843%; in test [7], -1.48%; in test [8] it was 1.24%; in test [9] it was 7.18%.
With `Cc1cccc(NC(=O)[C@@H]2CCCN2CC(=O)N2CCCCCC2)n1`, the Percent Effect was -4.79% in test [1]; 16% in test [2]; -8.35% in [3]; 23.6% in test [4]; 5.75% in the test with Trypanosoma cruzi; 34.4% in [5]. For the same molecule, the Percent Effect in test [6] was 14.8%; in the test listed under Homo sapiens, -1.75%; in test [7] it was 4.92%; in [8], 16.1%; in [9], -6.64%.
Take `CCOc1ccc(S(=O)(=O)NC(=O)CCC2CCCO2)cc1` (stereo unspecified): the Percent Effect in test [1] is -3.8%; in test [2] it was 13.5%; in [3], -7.18%; in test [4] it was -5.67%; in the test on Trypanosoma cruzi it was 0.283%; in test [5] it was -5.21%. In addition, the Percent Effect is 17.5% in test [6]; 1.86% in the test listed under Homo sapiens; 10.3% in test [7]; 18.5% in test [8]; -9.06% in [9].
With `O=C(CSc1ncccn1)N1C[C@H]2CC[C@@H]1CN(Cc1ccncc1)C2`, the Percent Effect in test [1] was -4.87%; in test [2] it was 11%; in [3] it was -5.51%; in test [4], 21%; in the test with Trypanosoma cruzi, 6.46%; in [5], 8.64%. Also, the Percent Effect in test [6] is 12.9%; in the test filed under Homo sapiens, -3.77%; in test [7] it was 5.38%; in test [8], 7.5%; in test [9], -3.96%.
With `CC(C)CN1CCCn2nc(CNC(=O)CCN)cc2C1`, the Percent Effect is -6.28% in [1]; 5.33% in test [2]; 4.29% in test [3]; 6.76% in [4]; 1.85% in the test with Trypanosoma cruzi; 3.65% in [5]. Also, the Percent Effect in test [6] is 13.4%; in the test listed under Homo sapiens, 7.88%; in test [7] it was 6.01%; in test [8], 16.1%; in test [9], -5.7%.
Consider `CCn1nc(C)c2nc(C(C)C)nc(NCCOC)c21`, for which the Percent Effect was -4.55% in [1]; 6.67% in test [2]; 7.63% in test [3]; 3.6% in [4]; 2.36% with Trypanosoma cruzi; -4.4% in test [5]. The Percent Effect is 15.5% in test [6]; 19.2% in the test listed under Homo sapiens; 5.29% in test [7]; 12.8% in test [8]; -9.33% in [9].
As to `Cc1cnc(Nc2nccnc2C2CCN(C)CC2)s1`, the Percent Effect is 3.01% in test [1]; 13.3% in test [2]; 9.68% in [3]; -6.36% in test [4]; -4.92% in the test with Trypanosoma cruzi; 0.699% in test [5]. Also, the Percent Effect is 5.2% in [6]; 10.5% in the test filed under Homo sapiens; 7.45% in test [7]; 8.97% in test [8]; -6.78% in [9].
Regarding `Cc1cccnc1NC(=O)C(C)Cn1nc(C(F)(F)F)cc1C` (stereo unspecified), the Percent Effect in [1] was -1.64%; in [2], -4%; in [3], 2.53%; in test [4], 4.76%; with Trypanosoma cruzi, -3.73%; in test [5], -1.94%. Besides, the Percent Effect in [6] was 11.8%; in the test listed under Homo sapiens it was -10.4%; in test [7], 3.17%; in [8] it was 2.56%; in test [9], -1.89%.
In the case of `CC(NCC1=Cc2cc(Cl)ccc2OC1)c1nnc2n1CCCC2` (stereo unspecified), the Percent Effect in [1] was -3.07%; in [2], -2.7%; in test [3], 3.91%; in test [4], 2.75%; with Trypanosoma cruzi, -0.195%; in test [5] it was 1.67%. Also, the Percent Effect in [6] was 9.38%; in the test listed under Homo sapiens, -10.3%; in [7], 4.95%; in [8], 1.22%; in test [9], -3.29%.
Regarding `CN(Cc1ccccc1Br)C(=O)Cn1nc(-c2ccc(F)cc2)oc1=O`, the Percent Effect was 2.65% in test [1]; -5.26% in test [2]; 0.817% in [3]; -11.8% in test [4]; -6.33% in the test with Trypanosoma cruzi; 10.7% in [5]. Moreover, the Percent Effect in [6] is 10.8%; in the test listed under Homo sapiens, 10%; in test [7] it was -24.5%; in test [8], -28.6%; in test [9] it was -1.2%.
As for `CC(=O)NC1CCCN(C(=O)c2ccc(Br)cc2O)C1` (stereo unspecified), the Percent Effect in test [1] was -4.72%; in test [2] it was 8.11%; in [3] it was -9.01%; in [4], 7.98%; in the test on Trypanosoma cruzi, -2.92%; in test [5] it was 1.6%. For the same molecule, the Percent Effect in test [6] was 5.95%; in the test listed under Homo sapiens it was 3.4%; in test [7], 6.4%; in test [8], 16.1%; in test [9], -2.5%.

Source of the values: ChEMBL document CHEMBL3988442, “University of Dundee, Small-Polar-MMV Screening Library” (2021).
